Counter-ions that a name gives are not always drawn.
Columns and labels:
Conditions in all cases: incubation time: 27 h, anaerobic, 37 °C;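 for the amine columns active = adjusted P below 0.05 in both replicates with a change the same way and a mean fold change under 0.8 or over 1.25; inactive = the rest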
[1] = test system: Clostridium sporogenes DSM 1664; assay: growth (OD595) fold change vs plate DMSO controls (fold change (ratio)); higher = more growth
Summary of the method: (§1)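 Growth is calculated as fold change against the median of the DMSO control wells on each plate. Readings at 595 nm from anaerobic mGAM cultures (96-well, 27 h, 37 °C) were blank-subtracted, background-corrected with 20 µM compound solutions in water, and converted to OD by a calibration factor of 5. Fold changes above 1.5 were recorded as NA, and results are means of 2 biological replicates.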

Escherichia coli IAI1 [2] = assay: as above
Summary of the method: as §1

[3] = test system: Klebsiella aerogenes DSM 30053; assay: as above
Summary of the method: as §1

[4] = test system: Ruminococcus gnavus DSM 108212; assay: as above
Summary of the method: as §1

[5] = test system: Klebsiella aerogenes DSM 30053; assay: fold change of Histamine concentration vs plate DMSO controls (fold change (ratio)); higher = more amine produced, active = hit call of the paper (significant change in both replicates, either direction)
Summary of the method: (§2)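 Anaerobic mGAM cultures of four gut bacterial strains were grown at 37 °C for 27 h in 80 µL wells, starting at OD 0.1 before 1:1 dilution. Compounds were at 20 µM final (sweeteners 50 µM). Whole cultures were extracted with cold acetonitrile/methanol containing 0.1% formic acid and centrifuged. Amines were quantified by LC–triple-quadrupole MS (dynamic MRM) against external calibration curves and drift-corrected within batch. Each value is the fold change versus plate DMSO controls, averaged over 2 biological replicates.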

[6] = test system: Clostridium sporogenes DSM 1664; assay: fold change of Tryptamine concentration vs plate DMSO controls (fold change (ratio)); higher = more amine produced, active = hit call of the paper (significant change in both replicates, either direction)
Summary of the method: as §2

[7] = test system: Ruminococcus gnavus DSM 108212; assay: as above
Summary of the method: as §2

Escherichia coli IAI1 [8] = assay: fold change of Putrescine concentration vs plate DMSO controls (fold change (ratio)); higher = more amine produced, active = hit call of the paper (significant change in both replicates, either direction)
Summary of the method: as §2

[9] = test system: Klebsiella aerogenes DSM 30053; assay: as above
Summary of the method: as §2

Escherichia coli IAI1 [10] = assay: fold change of Cadaverine concentration vs plate DMSO controls (fold change (ratio)); higher = more amine produced, active = hit call of the paper (significant change in both replicates, either direction)
Summary of the method: as §2

[11] = test system: Klebsiella aerogenes DSM 30053; assay: as above
Summary of the method: as §2

[12] = test system: Ruminococcus gnavus DSM 108212; assay: fold change of 2-Phenylethylamine concentration vs plate DMSO controls (fold change (ratio)); higher = more amine produced, active = hit call of the paper (significant change in both replicates, either direction)
Summary of the method: as §2

SMILES	growth [1]	growth (Escherichia coli IAI1 [2])	growth [3]	growth [4]	fold change of Histamine concentration [5]	fold change of Tryptamine concentration [6]	fold change of Tryptamine concentration [7]	fold change of Putrescine concentration (Escherichia coli IAI1 [8])	fold change of Putrescine concentration [9]	fold change of Cadaverine concentration (Escherichia coli IAI1 [10])	fold change of Cadaverine concentration [11]	fold change of 2-Phenylethylamine concentration [12]
OC[C@@H](O)[C@@H](O)[C@H](O)[C@@H](O)CO [Sorbitol] (50 µM)	1.06	0.929	0.967	1.1	1.03 (inactive)	0.988 (inactive)	0.966 (inactive)	0.923 (inactive)	0.869 (inactive)	1.1 (inactive)	1.06 (inactive)	0.959 (inactive)
CN(C)C(=N)NC(=N)N [Metformin hydrochloride] (20 µM)	0.988	1.02	0.989	1.26	0.96 (inactive)	1 (inactive)	1.06 (inactive)	1.03 (inactive)	0.96 (inactive)	0.962 (inactive)	1.02 (inactive)	1.08 (inactive)
CN[C@@H]1[C@@H](O)[C@@H](O[C@@H]2[C@@H](O)[C@H](O[C@H]3OC(CN)=CC[C@H]3N)[C@@H](N)C[C@H]2N)OC[C@]1(C)O [Sisomicin sulfate] (20 µM)	0.97	0.99	0.992	0.942	0.971 (inactive)	0.984 (inactive)	1.02 (inactive)	1 (inactive)	0.998 (inactive)	0.996 (inactive)	1 (inactive)	1.04 (inactive)
Cn1c(=O)c2c(ncn2CC(O)CO)n(C)c1=O (stereo not given) [Diprophylline] (20 µM)	0.915	1.02	0.992	0.783	1.03 (inactive)	0.964 (inactive)	0.971 (inactive)	1.02 (inactive)	1.01 (inactive)	0.98 (inactive)	1 (inactive)	0.99 (inactive)
COc1c(Cl)ccc(Cl)c1C(=O)O (20 µM)	1.05	1.02	1.03	1.19	0.99 (inactive)	0.999 (inactive)	0.997 (inactive)	1.01 (inactive)	1.01 (inactive)	1.03 (inactive)	1.01 (inactive)	0.995 (inactive)
Nc1nc(O)c2ncn(CCC(CO)CO)c2n1 [Penciclovir] (20 µM)	1.11	1.12	1.06	1.14	0.824 (inactive)	1.07 (inactive)	1.08 (inactive)	1.08 (inactive)	0.962 (inactive)	0.996 (inactive)	1.02 (inactive)	1.12 (inactive)
c1ccc(-c2ccc(C(c3ccccc3)n3ccnc3)cc2)cc1 (stereo not given) [Bifonazole] (20 µM)	1.27	1.08	1.02	0.817	0.99 (inactive)	0.923 (inactive)	0.82 (inactive)	1.04 (inactive)	1.01 (inactive)	0.981 (inactive)	1 (inactive)	0.927 (inactive)
Cc1ccccc1C(OCCN(C)C)c1ccccc1 (stereo not given) [Orphenadrine hydrochloride] (20 µM)	0.998	1.02	0.938	1.09	0.902 (inactive)	1.34 (inactive)	1.07 (inactive)	1.07 (inactive)	0.895 (inactive)	1.04 (inactive)	1.03 (inactive)	1.16 (inactive)
C[C@H]1C[C@H]2[C@@H]3CCC4=CC(=O)C=C[C@]4(C)[C@@]3(F)[C@@H](O)C[C@]2(C)[C@@]1(O)C(=O)CO [Betamethasone] (20 µM)	1.02	1.02	1.13	1.11	0.976 (inactive)	0.979 (inactive)	1.01 (inactive)	1.07 (inactive)	1.01 (inactive)	1.04 (inactive)	1.02 (inactive)	0.968 (inactive)
CC1=C(/C=C/C(C)=C/C=C/C(C)=C\C(=O)O)C(C)(C)CCC1 [Isotretinoin] (20 µM)	0.96	0.987	1.02	1.02	0.996 (inactive)	0.977 (inactive)	1.04 (inactive)	1.01 (inactive)	1.02 (inactive)	0.97 (inactive)	0.991 (inactive)	1.05 (inactive)
Clc1ccc(COC(Cn2ccnc2)c2ccc(Cl)cc2Cl)cc1 (stereo not given) [Econazole nitrate] (20 µM)	1.35	1.01	1.08	0.481	0.83 (inactive)	0.815 (inactive)	0.357 (active)	1.01 (inactive)	0.963 (inactive)	1.02 (inactive)	1.01 (inactive)	0.404 (active)
CCc1oc2ccccc2c1C(=O)c1ccc(O)cc1 [Benzarone] (20 µM)	1	1.1	1.09	1.11	0.967 (inactive)	0.933 (inactive)	0.934 (inactive)	1.06 (inactive)	1 (inactive)	1.01 (inactive)	1.02 (inactive)	0.956 (inactive)
CC1(C)[C@H](C(=O)O)N2C(=O)C[C@H]2S1(=O)=O [Sulbactam] (20 µM)	0.592	1.19	0.976	1.21	1.05 (inactive)	1.07 (inactive)	1.07 (inactive)	1.14 (inactive)	0.983 (inactive)	0.985 (inactive)	1.01 (inactive)	1.08 (inactive)
CN1Cc2c(N)cccc2C(c2ccccc2)C1 (stereo not given) [Nomifensine maleate] (20 µM)	1.07	0.982	1.01	1.1	0.994 (inactive)	0.989 (inactive)	1.04 (inactive)	0.989 (inactive)	1.01 (inactive)	0.935 (inactive)	1.02 (inactive)	0.992 (inactive)
O=C(CO)[C@@H](O)[C@@H](O)[C@H](O)CO [D-Tagatose] (50 µM)	0.957	1.01	1.03	0.984	0.943 (inactive)	0.991 (inactive)	0.995 (inactive)	1.03 (inactive)	1.02 (inactive)	1.07 (inactive)	1.03 (inactive)	0.992 (inactive)
CCCCNc1cc(C(=O)O)cc(S(N)(=O)=O)c1Oc1ccccc1 [Bumetanide] (20 µM)	1.19	1.01	1	0.971	0.994 (inactive)	1.03 (inactive)	1.05 (inactive)	1.04 (inactive)	1.02 (inactive)	1.03 (inactive)	1 (inactive)	1.07 (inactive)
COC(=O)[C@H](Cc1ccccc1)NC(=O)[C@H](CC(=O)O)NCCC(C)(C)C [Neotame] (50 µM)	1.05	1	1.04	1.07	0.99 (inactive)	1.05 (inactive)	1.01 (inactive)	1.01 (inactive)	1.01 (inactive)	0.933 (inactive)	1.02 (inactive)	1.02 (inactive)
Cc1onc(-c2c(F)cccc2Cl)c1C(=O)N[C@@H]1C(=O)N2[C@@H]1SC(C)(C)[C@@H]2C(=O)O [Flucloxacillin sodium] (20 µM)	0	1.02	0.993	0	0.99 (inactive)	0.0254 (active)	0.0375 (active)	1.01 (inactive)	1.02 (inactive)	1.07 (inactive)	1.02 (inactive)	0.0397 (active)
Oc1c(Br)cc(Br)c2cccnc12 [Broxyquinoline] (20 µM)	0.98	0.92	0.951	0.643	1.09 (inactive)	0.919 (inactive)	0.562 (active)	1.03 (inactive)	1.02 (inactive)	1.2 (inactive)	0.968 (inactive)	0.6 (inactive)
O=C1[C@H](CC[C@H](O)c2ccc(F)cc2)[C@@H](c2ccc(O)cc2)N1c1ccc(F)cc1 [Ezetimibe] (20 µM)	1.3	1.1	1.02	0.955	0.972 (inactive)	0.796 (inactive)	0.858 (inactive)	1.02 (inactive)	1 (inactive)	0.987 (inactive)	0.992 (inactive)	0.832 (inactive)
C=CC[C@@H]1/C=C(\C)C[C@H](C)C[C@H](OC)[C@H]2O[C@@](O)(C(=O)C(=O)N3CCCC[C@H]3C(=O)O[C@H](/C(C)=C/[C@@H]3CC[C@@H](O)[C@H](OC)C3)[C@H](C)[C@@H](O)CC1=O)[C@H](C)C[C@@H]2OC [Tacrolimus Monohydrate] (20 µM)	0.867	1.04	1.02	1.02	1.02 (inactive)	1.02 (inactive)	1.01 (inactive)	1.05 (inactive)	1.02 (inactive)	1.01 (inactive)	1.01 (inactive)	1.02 (inactive)
C#CCN(C)Cc1ccccc1 [Pargyline hydrochloride] (20 µM)	0.983	0.989	1.03	0.999	0.983 (inactive)	1.01 (inactive)	1.01 (inactive)	0.99 (inactive)	1.01 (inactive)	1 (inactive)	1.01 (inactive)	0.995 (inactive)
Cn1ccnc1S [Methimazole] (20 µM)	1.17	1.11	0.998	1.13	1.04 (inactive)	0.989 (inactive)	0.998 (inactive)	1.17 (inactive)	1 (inactive)	0.976 (inactive)	0.984 (inactive)	0.993 (inactive)
CO/N=C(\C(=O)N[C@@H]1C(=O)N2C(C(=O)OCOC(=O)C(C)(C)C)=C(/C=C\c3scnc3C)CS[C@H]12)c1csc(N)n1 [Cefditoren Pivoxil] (20 µM)	0.809	1.11	1.03	0.996	0.988 (inactive)	0.951 (inactive)	1 (inactive)	0.864 (inactive)	1.12 (inactive)	1.18 (inactive)	1.05 (inactive)	1.01 (inactive)
COC(=O)Nc1nc2cc(C(=O)c3cccs3)ccc2[nH]1 [Nocodazole] (20 µM)	0.969	1.01	1.02	1.05	0.98 (inactive)	0.968 (inactive)	0.999 (inactive)	0.977 (inactive)	1 (inactive)	0.996 (inactive)	1.03 (inactive)	1.03 (inactive)

From the supplement of paper PMC12494721
